The supplement of paper PMC10338343
± gives the standard deviation. The full ranking holds about 5,500 sequences; the median of “pre-steady-state target cleavage rate” is about 0.1, and the highest 2% start at about 0.64. Shown is part of a subset that was picked to be rich in the highest values.

The sequences below were run on MIWI (PIWIL1) piRISC loaded with piRNA #2 (30 nt) (assay: pre-steady-state target cleavage rate (min^-1); MIWI and MILI are mouse PIWI proteins and EfPiwi is from a freshwater sponge; tags in brackets are library labels; higher = faster piRNA-guided slicing of the target). Conditions: guide: piRNA #2 5'p-UUAGGUAACCCAGUAGAUCCAGAGGAAUUC; auxiliary factor: 500 nM mouse GTSF1.
Procedure, shortened: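 In Cleave-'n-Seq, a transcribed, DNA-blocked target RNA library (0.1 nM) was combined with 1 nM active affinity-purified piRISC bearing one synthetic guide, with or without 500 nM GTSF1 partner protein. Reactions ran in HEPES–potassium acetate buffer at 33 °C for 0–8 or 0–960 min. Uncleaved targets were sequenced and normalised to depth and to weakly complementary targets, three trials were pooled, and k3 was capped at 0.0001 min^-1. The pre-steady-state cleavage rate was obtained by fitting a burst-and-steady-state model.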
In the case of CUUUUCCUCUGAUCUACUGGGUUACCUAA, the “pre-steady-state target cleavage rate” value is reported as 0.304 ± 0.036. With CUAUUCCUCUGGAUCUACUGUGUUACCUAA the “pre-steady-state target cleavage rate” value was 0.696 ± 0.073. GAAUUCCUCUGGAUCUACUGGGUUAGCCUAA was tested, and the “pre-steady-state target cleavage rate” value was 0.299 ± 0.036. With CUUUUCCUCUGGACCUACUGGGUUACCUAA the “pre-steady-state target cleavage rate” value was 0.157 ± 0.02. CUUUUUCCUCUGGAUCUACUGGGUUACCUAA was tested, and the “pre-steady-state target cleavage rate” value was 0.308 ± 0.046. In the case of CUAUUCCUCUGGAUCUACUGGGUUAACUAA, the “pre-steady-state target cleavage rate” value is reported as 0.349 ± 0.071. In the case of GAAUUCCUCACCAUCUACUGGGUUACCUAA, the “pre-steady-state target cleavage rate” value is reported as 0.455 ± 0.051. For CUUAUCCUCUCGUUCUACUGGGUUACCUAA, the “pre-steady-state target cleavage rate” value was 0.41 ± 0.039. For GAAUUCCUCUGGAUCUAGUGGGUUUCCUAA, the “pre-steady-state target cleavage rate” value was 0.108 ± 0.019. In the case of GAAUUCCUCUGCAUCUACUGGGUUACCUAA, the “pre-steady-state target cleavage rate” value is reported as 0.421 ± 0.051. For CUUAAGGUCUGGAUCUACUGGGUUACCAUA, the “pre-steady-state target cleavage rate” value was 0.203 ± 0.029. With CAAUUCCUCUGGAUCUGCUGGGUUACCUAA the “pre-steady-state target cleavage rate” value was 0.641 ± 0.08. For GAAUUGCUCAGGAUCUACUGGGUUACCUAA, the “pre-steady-state target cleavage rate” value was 0.168 ± 0.037. With CUUUUCCUCUGGCAUCUACUGGGUUACCUAA the “pre-steady-state target cleavage rate” value was 0.331 ± 0.089. In the case of GAAUUCCUCUCCAUCUACUGGGUUACCUAA, the “pre-steady-state target cleavage rate” value is reported as 0.706 ± 0.051. With CUUAAGGAGUGGGAUCUACUGGGUUACCUAA the “pre-steady-state target cleavage rate” value was 0.0146 ± 0.0073. In the case of GAAUUCCUCUCGGAUCUACUGGGUUACCUAA, the “pre-steady-state target cleavage rate” value is reported as 0.442 ± 0.048. With CUUUUCCUCUGGAUCUACUGGGUUACCAAA the “pre-steady-state target cleavage rate” value was 0.477 ± 0.052. With CAAUUCCAUCUGGAUCUACUGGGUUACCUAA the “pre-steady-state target cleavage rate” value was 0.568 ± 0.064. With GAAUUCCUCUGGAUCUACUGCGUUACCUAA the “pre-steady-state target cleavage rate” value was 0.469 ± 0.056. With CAAUUCCUCUGGAUCUCCUGGGUUACCUAA the “pre-steady-state target cleavage rate” value was 0.231 ± 0.051. With CUUUUCCUCUGGAUCUUCUGGGAUACCUAA the “pre-steady-state target cleavage rate” value was 0.146 ± 0.022. In the case of CAAUACCUCUGGUUCUACUGGGUUACCUAA, the “pre-steady-state target cleavage rate” value is reported as 0.909 ± 0.066. GAAUUCCACAGGAUCUACUGGGUUACCUAA was tested, and the “pre-steady-state target cleavage rate” value was 0.408 ± 0.05. GAAUUCCUCUGGAUCUACUGAGUUACCUAA was tested, and the “pre-steady-state target cleavage rate” value was 0.67 ± 0.046. With CUUAUCCUCUGGAUCUACUGGGUUACAUAA the “pre-steady-state target cleavage rate” value was 0.742 ± 0.048. In the case of GAAUUCCUCUGGAUCUACUGGGUUAACUAA, the “pre-steady-state target cleavage rate” value is reported as 0.674 ± 0.059. In the case of CUUAUCCUCUGGAUGCUACUGGGUUACCUAA, the “pre-steady-state target cleavage rate” value is reported as 0.277 ± 0.034. With CAAUUCCUCUGGAUCUACUGGGUUACCAAA the “pre-steady-state target cleavage rate” value was 0.509 ± 0.068. CAAUUGCUCUGGAUCUACUGGGUUACGUAA was tested, and the “pre-steady-state target cleavage rate” value was 0.536 ± 0.067. With CUAUUCCUCUGAUCUACUGGGUUACCUAA the “pre-steady-state target cleavage rate” value was 0.395 ± 0.048. CUAUUCCUCUGGAUCUACUGCGUUACCUAA was tested, and the “pre-steady-state target cleavage rate” value was 0.521 ± 0.065. CAAAAGCUCUGGAUCUACUGGGUUACCUAA was tested, and the “pre-steady-state target cleavage rate” value was 0.105 ± 0.025. With CUUAUCCUCUCGAUCUACUGGGUUACCUAA the “pre-steady-state target cleavage rate” value was 0.561 ± 0.04. For GAAAUCCUCAGGAUCUACUGGGUUACCUAA, the “pre-steady-state target cleavage rate” value was 0.446 ± 0.051. For GAAUUCCUCCUGGAUCUACUGGGUUACCUAA, the “pre-steady-state target cleavage rate” value was 0.445 ± 0.047. With CAAUUCCUCUGGAUGUACUGGGUUACCUAA the “pre-steady-state target cleavage rate” value was 0.578 ± 0.054. For CUAAUCCUCAGGAUCUACUGGGUUACCUAA, the “pre-steady-state target cleavage rate” value was 0.55 ± 0.055. For CAAUUCCUCACGAUCUACUGGGUUACCUAA, the “pre-steady-state target cleavage rate” value was 0.784 ± 0.05. In the case of GAAUUCCUCUCGAUCAACUGGGUUACCUAA, the “pre-steady-state target cleavage rate” value is reported as 0.63 ± 0.051. CUUAUCCUGACGAUCUACUGGGUUACCUAA was tested, and the “pre-steady-state target cleavage rate” value was 0.0767 ± 0.014. In the case of CUAUUCCUCUCGAUCUACUCGGUUACCUAA, the “pre-steady-state target cleavage rate” value is reported as 0.196 ± 0.017. For CUUAAGGUCUUGGAUCUACUGGGUUACCUAA, the “pre-steady-state target cleavage rate” value was 0.291 ± 0.03. CUAAACCUCUGGAUCUACUGGGUUACCUAA was tested, and the “pre-steady-state target cleavage rate” value was 0.266 ± 0.04. CUAUUCCUCUAGAUCUACUGGGUUACCUAA was tested, and the “pre-steady-state target cleavage rate” value was 0.67 ± 0.042. GAAUUCCUCUGGAUCUACUGGGUUACCUGAA was tested, and the “pre-steady-state target cleavage rate” value was 0.735 ± 0.26. With GAAUACCUCAGGAUCUACUGGGUUACCUAA the “pre-steady-state target cleavage rate” value was 0.421 ± 0.043. With CUUAACCUCUCGAUCUACUGGGUUACGUAA the “pre-steady-state target cleavage rate” value was 0.551 ± 0.037. With CAAUUCCUCUGGAUUCUACUGGGUUACCUAA the “pre-steady-state target cleavage rate” value was 0.473 ± 0.059. In the case of CUUAAGGUCUGGAUCUACUGCGUUUCCUAA, the “pre-steady-state target cleavage rate” value is reported as 0.0557 ± 0.014. CUUAACCUCUGGAUCUUCAGGGUUACCUAA was tested, and the “pre-steady-state target cleavage rate” value was 0.112 ± 0.014. For GAAUACCUCUGGUUCUACUGGGUUACCUAA, the “pre-steady-state target cleavage rate” value was 0.59 ± 0.052. CUUUUCCACUGGAUCUACAGGGUUACCUAA was tested, and the “pre-steady-state target cleavage rate” value was 0.248 ± 0.016. CUAUUCCUCUGGUUCUACUGGGUAACCUAA was tested, and the “pre-steady-state target cleavage rate” value was 0.156 ± 0.033. In the case of CAUUUCCUCUGGAUCUACUGGGUUACCUAA, the “pre-steady-state target cleavage rate” value is reported as 0.541 ± 0.059. For GAUUUCCUCUGGUUCUACUGGGUUACCUAA, the “pre-steady-state target cleavage rate” value was 0.524 ± 0.046. For GAAUUCCUCUGGUUCUACUGGGUAACCUAA, the “pre-steady-state target cleavage rate” value was 0.288 ± 0.063. CUUAAGGUCUGGAUGUACUGGCUUACCUAA was tested, and the “pre-steady-state target cleavage rate” value was 0.0442 ± 0.028. For CUUUACCUCUCGAUCUACUGGGUUACCUAA, the “pre-steady-state target cleavage rate” value was 0.47 ± 0.033. With CUAUUCCUCUGGAUCUACUGGGUUUCCUAA the “pre-steady-state target cleavage rate” value was 0.344 ± 0.053. With CAAUUCCUCUGGAUCUACUGGGUUACCUGAA the “pre-steady-state target cleavage rate” value was 0.438 ± 0.14. With GAAUUCCUCUUGAUCUACUGGGUUACCUAA the “pre-steady-state target cleavage rate” value was 0.74 ± 0.037. In the case of CUUAUCCUCUCGAUCUACUGCGUUACCUAA, the “pre-steady-state target cleavage rate” value is reported as 0.636 ± 0.048. With CUUAUCCUCUGGAUACUACUGGGUUACCUAA the “pre-steady-state target cleavage rate” value was 0.419 ± 0.059. In the case of CUUUUCCUCAGGAUCUACUGGGUUAGCUAA, the “pre-steady-state target cleavage rate” value is reported as 0.133 ± 0.041. CAAUUCCUCUGGAUCUACUGUGUUACCUAA was tested, and the “pre-steady-state target cleavage rate” value was 0.751 ± 0.075. CUUAACCUCUGGAUCUACUGUGUUACCUAA was tested, and the “pre-steady-state target cleavage rate” value was 0.597 ± 0.045. For CUAAUCCUCUGGAUCAACUGGGUUACCUAA, the “pre-steady-state target cleavage rate” value was 0.381 ± 0.043. In the case of CUAUUCCUCUUGGAUCUACUGGGUUACCUAA, the “pre-steady-state target cleavage rate” value is reported as 0.433 ± 0.046. With CUAUUCCUCUCGAUCUACUGGGUUACGUAA the “pre-steady-state target cleavage rate” value was 0.935 ± 0.047. CAAUUCCUCUGGAUUUACUGGGUUACCUAA was tested, and the “pre-steady-state target cleavage rate” value was 0.681 ± 0.062. In the case of CUUAAGGUCUGGAUCUACUGGGUUACAUAA, the “pre-steady-state target cleavage rate” value is reported as 0.606 ± 0.054. For CUUAACCUCUGGAUCUAGUCGGUUACCUAA, the “pre-steady-state target cleavage rate” value was 0.0063 ± 0.0049. CAUUUCCUCAGGAUCUACUGGGUUACCUAA was tested, and the “pre-steady-state target cleavage rate” value was 0.701 ± 0.054. With CUAUUCCUCUGGAUCUACUGGGUUACCUAAA the “pre-steady-state target cleavage rate” value was 0.333 ± 0.047.
